HCV inhibitor – inhibitors of hepatitis C virus infection; Huh7.5.1 HCVcc-Cre infection, luciferase reporter, 44 h; Potency, µM (top dose mostly 41.8 µM), for inactives: at the top dose activity change, negative = inhibition, actives largely listed as inhibitors; 340,000 compounds, 3.4% hits; AID 651820; active means well fitted inhibition curve with a large enough effect; inconclusive means small, poorly fitted or top-dose-only effect, or another doubt; inactive means no such curve, though single readings can be large or run the other way; further: potency means the concentration at half of the fitted maximal effect
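Luciferase read-out (15 sec integration) after a 15 min room-temperature substrate step quantifies HCVcc-Cre infection. Cells, 1,000 per well, had compound added 4 h post-plating, then virus at ~0.5 moi, and were cultured 44 h.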
MARV entry inh – blocks Marburg virus binding to or entry into cells; Marburg virus pseudotyped entry inhibition, cell reporter; Potency, µM (titrated, usually from 37.8 µM), inactives show top-dose activity change, negative = inhibition, most hits filed as inhibitors; 300,000 compounds, 1.8% hits; AID 540276; calls by dose curve; tested in HEK293 cells; further: potency means the concentration at half of the fitted maximal effect
LASV entry inh – blocks Lassa virus binding to or entry into cells; Lassa virus pseudotype entry inhibition, cell reporter; Potency, µM (doses to about 37.9 µM), without a hit: at the highest dose activity change, negative = inhibition, most hits filed as inhibitors; 300,000 compounds, 1.2% hits; AID 540256; calls by dose curve; tested in HEK293 cells; further: potency means the concentration at half of the fitted maximal effect; nearly all actives have a fitted effect of over 50% in size
FMDV antiviral – antivirals against foot and mouth disease virus. FMDV antiviral cell-based qHTS. Potency, µM (titrated, usually from 57.9 µM), for the others: top-dose activity change, negative = inhibition, hits mostly inhibitors. 410,000 compounds, 1.2% hits. AID 1159524; calls by dose curve; tested in HEK293T cells; further: read-out not given here; potency means the concentration at half of the fitted maximal effect; nearly all actives have a fitted effect of over 45% in size
HCMV inh – human cytomegalovirus inhibition; 410,000 compounds, 4.5% hits; HFF cells, HCMV-luciferase reporter, 72 h; hits give low values; activity change, negative = inhibition, % at 57.5 µM; AID 1259415; in the data active means activity change below about -60%; inconclusive means no clear call, values can overlap the other calls; inactive means above about -39%
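After 16 h attachment at 37C, HFF cells received test compound and HCMV-luciferase (1 PFU/cell); reporter luminescence read 72 h later, data normalized against buffer-only and known inhibitor Salinomycin.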
* marks the source's active call; other numbers are inactive results; ? = inconclusive; / = no result shown; [ ] = remark or other dose. The list is not random: actives were taken first. Their share in the collection is about 7.9%. On the % scale 0 is the no-effect control and ±100 the full control effect.

SMILES | HCV inhibitor | MARV entry inh | LASV entry inh | FMDV antiviral | HCMV inh
CC1CCN(CCCC(=O)c2ccc(F)cc2)CC1 | / | / | / | -18% | /
COc1ccc(CNC(=O)C(C)N2Cc3ccccc3C2=O)cc1 (configuration not stated) | / | / | -24%[46.1 µM] | -17% | -6
Cc1ccc(C)c(N2CCN(C(=O)C3CCCN(S(=O)(=O)c4ccc5c(c4)oc(=O)n5C)C3)CC2)c1 (configuration not stated) | / | ? | ? | 16µM* | -27
COc1ccc(C(=O)Nn2c(SCC(=O)NC3CCCC3)nc3ccccc3c2=O)cc1 | 6% | ? | ? | 18µM* | -22
CC(Sc1nc2ccccc2c(=O)n1C)C(=O)Nc1ccc2c(c1)OCCO2 (configuration not stated) | 10µM* | / | / | ? | -80*
Cc1cccc2c1-c1sc(C(=O)NCCCN3CCCC(C)C3)cc1CO2 (configuration not stated) | 11µM* | / | / | -11% | -23
CCCn1c(NC(=O)C2CCN(S(=O)(=O)c3cccs3)CC2)nc2ccccc21 | 14µM* | 13µM* | ? | ? | -62*
Cc1ccccc1-c1nnc(C2CCN(S(=O)(=O)c3ccc(Cl)cc3)CC2)o1 | / | 15%[46.1 µM] | 21%[46.1 µM] | -18% | -104*
COc1ccc(CCc2nnc(CCC(=O)NCC3CCCO3)o2)cc1 (configuration not stated) | 23% | -2%[46.1 µM] | -23%[46.1 µM] | 9% | -69*
COc1cc2oc3ccccc3c2cc1N(CC(=O)N1CCCCC1)S(=O)(=O)c1ccc(C)cc1 | ? | 14µM* | ? | 49% | 11
CC1CN(C(=O)COC(=O)c2ccc(C#N)cc2)CC(C)O1 (configuration not stated) | 9% | 16%[46.1 µM] | 0%[46.1 µM] | -7% | ?
COCC(=O)Nc1cc(C(=O)NC2CCc3ccccc32)c2c(c1)nc(-c1ccncc1)n2C (configuration not stated) | / | / | / | -16% | /
O=C(Cn1cnc2c(NCc3ccccc3)ncnc21)N1CCN(c2ccccn2)CC1 | 2% | 5% | / | -27% | 6
O=C(c1ccc(N2CCCC2)c([N+](=O)[O-])c1)N1CCN(S(=O)(=O)c2ccccc2)CC1 | 14µM* | -6% | -22% | ? | 2
CC(Sc1nnc(C2CC2)n1C1CC1)C(=O)N(C)Cc1cccc(F)c1 (configuration not stated) | -4% | / | / | -7% | -4
Nc1nc2c(c(=O)[nH]1)C(c1ccccc1)C1=C(N2)c2ccccc2C1=O (configuration not stated) | 2% | / | / | 4% | -10
COc1ccc(-c2csc(Nc3ccccc3)[n+]2CC(O)c2ccc([N+](=O)[O-])cc2)cc1 (configuration not stated) | 8.9µM* | / | / | ? | 8
CCC1=C(c2ccc(C)cc2)S(=O)(=O)N=C1N1CCC(C(=O)NCCc2ccc(Cl)cc2)CC1 | / | ? | / | -17% | -87*
CC(C)(C)c1ccc(-c2noc(CCC(=O)Nc3cccnc3)n2)cc1 | ? | ? | ? | -23% | -75*
O=C(Nc1ccc([N+](=O)[O-])cn1)c1cc(-c2cccc(Cl)c2)nc2ccccc12 | 2% | -9% | 12% | -22% | 18
COc1ccc2c(c1)c(=O)c(C(=O)c1ccccc1)cn2CC(=O)Nc1ccc2c(c1)OCO2 | / | 0%[46.1 µM] | 1%[46.1 µM] | -11% | -103*
CCCOc1ccc2oc(=O)c3c(c2c1)CCCN3C(=O)CN1CCc2ccccc2C1 | ? | ? | ? | -18% | -36
CN1CCN(NC(=O)c2cc(-c3ccc(Br)s3)nc3ccccc23)CC1 | 10µM* | ? | ? | 0% | -5
CCOc1ccccc1C(=O)Nc1nn[nH]n1 | 3.2µM* | 10%[46.1 µM] | ? | -6% | ?
Cc1ncc2c(c1CNC(=O)c1cncs1)CCN(C(=O)c1csc(-c3cccs3)n1)C2 | / | / | / | -4% | /
SMILES | HCV inhibitor | MARV entry inh | LASV entry inh | FMDV antiviral | HCMV inh
C[C@]1(O)CC(=O)C=C[C@H]1Nc1ccccc1 | -14% | / | / | 25µM* | ?
COc1ccc(CN2C(=O)CS/C2=N/N=C/c2ccccc2)cc1 | 13µM* | / | / | 14% | 53
CC(OC(=O)CNC(=O)c1ccc(Cl)c(Cl)c1)C(=O)N1CCOCC1 (configuration not stated) | 17% | -21% | 0% | -4% | -13
Brc1ccc(-c2csc(-c3c[nH]c4ccccc34)n2)cc1 | 6.3µM* | ? | -7% | 29% | -10
Oc1ccc(N2CCN(c3ncnc4sc(-c5ccccc5)cc34)CC2)cc1 | ? | ? | ? | ? | 101
COc1cccc(NC(=O)CN(C)C(=O)c2cc(S(=O)(=O)Nc3ccccc3OC)ccc2C)c1 | ? | / | / | 20% | 9
O=C(C1CCN(S(=O)(=O)N2CCOCC2)CC1)N1CCN(c2ccc(F)cc2)CC1 | ? | -39%[46.1 µM] | 1%[46.1 µM] | -2% | -74*
